Most compounds without a hit are left out; they make up all but 4.7% or so of the library.
Efflux pump inh: inhibitors of Candida efflux pumps in yeast, primary screen, S. cerevisiae, Nile Red, multiplex; S. cerevisiae Candida pump triplex; inhibition, % at 10 µM; 330,000 tested, 0.44% active; AID 485275, 2010;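 active = plate passing quality check with inhibition over a set limit, or well fluorescence over plate mean plus 4 SD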;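 note: Nile Red retained in pooled yeast measured as flow cytometry median fluorescence; 0% = buffer negative control and 100% = Enniatin B positive control; higher means more Nile Red kept so more efflux inhibition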
SUMO HTRF inh: inhibitors of in vitro SUMOylation cascade, primary screen, biochemical, HTRF, uHTS; 290,000 tested, 0.36% active; inhibition, % at 35 µM; AID 2006, 2009; HTRF SUMOylation assay, SAE1/SAE2 + UBC9; SUMO-conjugating enzyme UBC9 (Homo sapiens), P63279; in the data active = inhibition above about 50%, passing the limit was not always enough; inconclusive = no clear call, values can overlap the other calls
Target sequence (P63279 whole entry, looked up): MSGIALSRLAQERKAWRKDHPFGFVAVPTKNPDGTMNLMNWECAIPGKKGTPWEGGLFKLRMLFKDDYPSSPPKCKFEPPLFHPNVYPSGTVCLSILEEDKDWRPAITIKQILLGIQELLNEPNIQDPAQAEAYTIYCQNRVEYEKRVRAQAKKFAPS
MLLE-PAM2 inh: inhibitors of PABP1 MLLE–PAM2 peptide binding, primary screen, biochemical, fluorescence polarization, FITC-PAM2, GST-MLLE | inhibition, % at 20 µM | 360,000 tested, 0.36% active | AID 588489, 2011 | Polyadenylate-binding protein 1 (Homo sapiens), P11940; in the data active = inhibition above about 35%, passing the limit was not always enough;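 note: plate controls were DMSO wells with GST-MLLE for no effect and wells lacking GST-MLLE protein for full effect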
PABP FP inh: PABP poly(A) RNA binding inhibitors, primary screen, biochemical, fluorescence polarization, uHTS; AID 2014, 2009; 290,000 tested, 1% active; inhibition, % at 35 µM;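 note: calls also rest on retests at 20 µM and on dose response follow-up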
eIF4H inh: human eIF4H binding inhibitors, primary screen, translation initiation inhibitor project, biochemical, uHTS, fluorescence polarization. eIF4H fluorescence polarization binding assay. inhibition, % at 35 µM. 290,000 tested, 0.94% active. AID 2012, 2009;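 note: calls also rest on retests at 20 µM and on dose response follow-up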
ALR inh: inhibitors of human ALR sulfhydryl oxidase, primary screen, biochemical, H2O2 detection, HRP-luminol luminescence, single point; FAD-linked sulfhydryl oxidase ALR (Homo sapiens), P55789; purified ALR, DTT oxidation; inhibition, % (concentration not given with the values); 290,000 tested, 3.8% active;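 active = mean replicate inhibition above about 79%, with every replicate also reaching it, limit read from the data; inconclusive = only one of the two criteria met; inactive = mean below limit and not every replicate reaching it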
Target sequence (P55789 whole entry, looked up): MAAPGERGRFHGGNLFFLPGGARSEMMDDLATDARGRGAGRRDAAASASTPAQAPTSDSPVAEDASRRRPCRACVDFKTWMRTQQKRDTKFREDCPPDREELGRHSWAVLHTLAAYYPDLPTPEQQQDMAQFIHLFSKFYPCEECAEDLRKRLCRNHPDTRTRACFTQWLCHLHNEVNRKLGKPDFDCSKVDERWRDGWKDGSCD
* hit, by the source's call; i = inactive; ? = inconclusive; / = no result given. Unless noted, the rule behind the calls is not given here.

SMILES	Efflux pump inh	SUMO HTRF inh	MLLE-PAM2 inh	PABP FP inh	eIF4H inh	ALR inh
COc1ccc(NC(=O)Cn2ncc(Cl)c(Cl)c2=O)cc1S(=O)(=O)N1CCOCC1	-1	22	-21	1.8*	90	/
CC(=O)N1CCN=C1SCc1cccc(F)c1	0	-2	6	0	-9	97*
CCCn1cc(CN2CCC(n3nccc3NC(=O)c3ccc4c(c3)OCO4)CC2)c(C)n1	0	-2	-9	-2	-2	-8
CCCCCOc1ccc(/C=c2\sc3nc(=O)c(-c4ccccc4)nn3c2=O)cc1OC	0	20	11	-16	16	-6
Cc1cccc(Nc2c(O)nc[nH]c2=O)c1	/	/	19	/	/	/
Cc1ccc(NC(=S)NNC(=O)Nc2ccccc2)cc1	0	2	-6	-5	-9	97*
CCOC(=O)c1sc(NC(=O)CCN2CCN(CC)CC2)c(C(=O)OCC)c1C	0	-16	6	0	4	96*
c1cncc(CNc2ccc3c(c2)OCO3)c1	0	-5	17	14	11	80*
CCN(CC)c1ccc(CN(C(=O)c2ccco2)C2CCS(=O)(=O)C2)cc1 (stereo unspecified)	0	19	0	7	1	99*
NS(=O)(=O)c1ccc(CCNC(=O)CCS(=O)(=O)c2ccc(Br)cc2)cc1	0	7	3	32	90*	-5
C=CCn1c(C(C)NC(=O)c2ccc(C)cc2)n[nH]c1=S (stereo unspecified)	0	-11	0	1	2	95*
O=c1oc2ccccc2c(Nc2ccc(O)cc2)c1[N+](=O)[O-]	0	17	-1	-1	-9	94*
O=C(CSc1nc2ccccc2c(=O)[nH]1)c1ccc(O)c(O)c1	0	18	20	-3	16	99*
CN1/C(=C/C=C(C#N)C#N)C(C)(C)c2ccccc21	0	18	i	?	?	-53
O=C(CSc1ccc(-c2ccco2)nn1)c1cccc([N+](=O)[O-])c1	0	73*	29	10	103	51
COc1cc(/C=C(\C#N)C(=O)c2ccc(O)c(O)c2)cc(I)c1O	1	/	177	/	/	99*
O=C(c1nc2n(n1)C(c1ccc(Cl)cc1)C=C(c1ccccc1)N2)N1CCOCC1 (stereo unspecified)	0	42	60	65*	66*	1
CSc1ccccc1C(=O)N(C)C(c1ccccc1)c1ccccc1	0	10	11	12	-7	-5
CCOc1ccc(NC2c3ccccc3C(=O)N2Cc2ccco2)cc1 (stereo unspecified)	0	-14	-6	4	8	98*
Oc1ccc(NC(=S)Nc2ccccc2)cc1	0	9	-1	2	-8	99*
Cc1cccc(-c2nc(CS(=O)CC(=O)N3CC(C)CC(C)C3)c(C)o2)c1 (stereo unspecified)	0	4	6	-4	-6	96*
CC(C)OCCCNC(=O)CN1C(=O)/C(=C/c2ccccc2)Sc2ccccc21	-1	8	25	-8	-10	0
O=c1nc(N/N=C/c2c[nH]c3ccccc23)cn[nH]1	0	3	-24	7	6	1
C=CCn1c(O)c(CN2CCN(Cc3ccccc3)CC2)c(C)c(C#N)c1=O	0	-3	64	120	126*	-12
C=CCn1c(SCC(=O)c2ccc(O)c(O)c2)nnc1-c1ccc(C)cc1	0	/	-50	/	/	65
SMILES	Efflux pump inh	SUMO HTRF inh	MLLE-PAM2 inh	PABP FP inh	eIF4H inh	ALR inh
O=C(c1ccco1)N1CCN(c2ccc([N+](=O)[O-])cn2)CC1	2	16	-2	-5	-6	/
O=C(O)c1ccccc1N/N=C\c1ccnc2ccccc12	0	-3	-6	16	-9	/
COc1ccc(-n2nnnc2S(=O)(=O)Cc2ccc(C(=O)O)cc2)cc1	0	6	4	22	4	98*
O=C(NCc1ccccc1)c1ccc(NC(=O)C2CCC2)cc1	/	/	7	/	/	/
Cc1nn(-c2ccccc2)cc1/C=N/NC(N)=S	0	17	-3	-5	2	97*
Nc1c(C(=O)N2CCOCC2)sc(=S)n1-c1ccccc1	0	-6	26	10	-6	93*

High-throughput results (PubChem BioAssay)
